compound,measurement,setting,value
COc1cc(Nc2cnc(C#N)c(O[C@H](C)CN(C)C)n2)ncc1-c1cnn(C)c1 [CCT244747],Kinases covered,RPS6KA3,RPS6KA3
CCn1c(-c2nonc2N)nc2cncc(C(=O)N3CC[C@H](N)C3)c21.Cl [SB-772077-B],Kinases covered,RPS6KA5,RPS6KA5
same,Kinases covered,RSK1,RSK1
CCCNC(=O)c1ccc(Nc2ncc(C(F)(F)F)c(Nc3ccccc3C(C)=O)n2)c(Br)c1 [BI00801818],Kinases covered,RSK1,RSK1
same,Kinases covered,RSK2,RSK2
COc1ccc2[nH]c3c4[nH]c5ccc(OC)cc5c4c4c(c3c2c1)C(=O)NC4=O [GW296115X],Kinases covered,RSK3,RSK3
CC(C)N1CC(=O)N(C)c2cnc(Nc3cccc(S(=O)(=O)CCN4CCOCC4)c3)nc21 [BI00009348],Kinases covered,RSK4,RSK4
same,Kinases covered,STK16,STK16
same,Kinases covered,TAK1,TAK1
CCn1c(-c2nonc2N)nc2cncc(CNC3CCNCC3)c21 [SB-747651A],Kinases covered,RSK,RSK
CCn1cc(-c2ccnc3[nH]c(-c4cccc(CN(C)C)c4)cc23)c(-c2ccc(NC(=O)N(C)C)cc2)n1 [GSK1070916],Kinases covered,SIK,SIK
COc1cc2c(cc1OC)C(=C(Nc1ccccc1)c1cccc(CN)c1)C(=O)N2 [BIBF0846CL],Kinases covered,SNARK,SNARK
COc1cc2ncnc(Nc3cccc(Cl)c3F)c2cc1O[C@H]1CC[C@H]([C@@H]2NCCNC2=O)CC1 [BI00133844],Kinases covered,SRC,SRC
CCCS(=O)(=O)Nc1ccc(F)c(-n2cc(-c3cncc(OC)c3)nn2)c1F [BI00865461],Kinases covered,SRMS,SRMS
COc1ccc2cc(-c3c(-c4ccncc4)nc(-c4ccc(S(C)(=O)=O)cc4C)n3C)ccc2c1 [SB-633825],Kinases covered,STK10,STK10
COc1cc2ncn(-c3cc(OCC4CCCO4)c(C(N)=O)s3)c2cc1OC (stereo not drawn) [GSK204607],Kinases covered,STK10,STK10
CNc1nc(-c2ccc3c(N)n[nH]c3c2)cc(N2C[C@@H](C(=O)Nc3ccccc3)CC[C@H]2C)n1 [GSK2298859],Kinases covered,STK17B,STK17B
C[C@@H]1CCNC(=O)c2cc3ccc(C(=O)Nc4nc5ccccc5n4CCCN(C)C)cc3n21 [BI00645435],Kinases covered,STK17B,STK17B
O=C(Nc1cccc(-c2nn3ncccc3c2-c2ccnc(Nc3cccnc3)n2)c1)c1c(F)cccc1F [GSK312879],Kinases covered,STK36,STK36
COC[C@@H](C)N[C@H]1CC[C@H](Nc2cc(-c3cccc(NCC4(C#N)CCOCC4)n3)c(Cl)cn2)CC1 [NVP-2],Kinases covered,TAOK3,TAOK3
CN(C)C/C=C/C(=O)Nc1ccc(C(=O)Nc2cccc(Nc3ncc(Cl)c(-c4c[nH]c5ccccc45)n3)c2)cc1 [THZ1],Kinases covered,TBK1,TBK1

# — PMC7826789 (International Journal of Molecular Sciences, 2021)
